The full ranking holds about 18,000 sequences; the median of “log2 normalized intensity” is about 0.36, and the highest 2% start at about 7.3. Shown is part of a subset that was picked to be rich in the highest values.

The target of this experiment is T1, HNF4alpha8 (COS-7 nuclear extract) (Homo sapiens, UniProt P41235-5 1-452).
T1 sequence: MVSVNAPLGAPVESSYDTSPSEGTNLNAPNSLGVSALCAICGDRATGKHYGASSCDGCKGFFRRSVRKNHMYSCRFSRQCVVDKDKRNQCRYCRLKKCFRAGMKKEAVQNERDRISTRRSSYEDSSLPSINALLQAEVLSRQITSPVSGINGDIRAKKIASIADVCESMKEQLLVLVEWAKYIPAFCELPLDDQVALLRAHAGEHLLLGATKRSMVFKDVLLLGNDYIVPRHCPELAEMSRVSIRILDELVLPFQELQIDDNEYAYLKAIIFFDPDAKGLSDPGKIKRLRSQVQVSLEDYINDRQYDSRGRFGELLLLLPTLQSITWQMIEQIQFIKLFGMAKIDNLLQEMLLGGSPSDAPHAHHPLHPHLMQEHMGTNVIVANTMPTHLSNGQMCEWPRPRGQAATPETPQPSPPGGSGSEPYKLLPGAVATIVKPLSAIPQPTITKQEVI
Briefly: protein-binding microarray; COS-7 nuclear extract on double-stranded Agilent 4x180k PBM; binding buffer, salt, pH and temperature not given in the material; high values mean tight binding. As to conditions: chain copies: 2; label: 3' end of strand 1 on the slide; dsDNA, one strand shown. In short, it runs like this:
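A custom Agilent SurePrint G3 4x180k array, spotted in quadruplicate with ~44,000 test sequences as ~60-nt oligonucleotides made double-stranded, was incubated with nuclear extracts. The extracts came from COS-7 cells transiently transfected by CaPO4 with a human HNF4α isoform expression vector. Bound HNF4α was imaged on an Agilent G2565CA scanner at 2-µm resolution, and the binding signal was taken as Agilent software's background-corrected, normalized gProcessedSignal.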
On to “GCCCCAGCTCGCTCAGCTGGTTGCCCCTTTGCCTAGGGAGATTAGAGTATCGGTCGA”, for which the binding signal was found to be 4.47 log2 normalized intensity.

For the sequence “AAATCTGCCCAACCTTTGCCCCTGGAGGGAGCCTAGGGAGATTAGAGTATCGGTCGA”, the binding signal turned out to be 4.18 log2 normalized intensity.

For “CTGAGGAAGTGCTGACCTTTGGTCTAAACCGCCTAGGGAGATTAGAGTATCGGTCGA”, the binding signal came out at 6.93 log2 normalized intensity.

Turning to “CAAGCTGACAAACATGTATCAGTGATAGACGCCTAGGGAGATTAGAGTATCGGTCGA”, the binding signal was -0.0274 log2 normalized intensity.

Regarding “CACTGGGGTCATGGAGCTGGAGGGCAAAGGGCCTAGGGAGATTAGAGTATCGGTCGA”, the binding signal is 4.08 log2 normalized intensity.

In the case of “CTGGACTATGCCTTGAACTTTAAGGCACCTGCCTAGGGAGATTAGAGTATCGGTCGA”, the binding signal was found to be 1.67 log2 normalized intensity.

For the sequence “CATCATAAACCCGATCCTTACTATTAGGTCGCCTAGGGAGATTAGAGTATCGGTCGA”, the binding signal stood at 1 log2 normalized intensity.

In the case of “AGCCCTTATATCCACATGGGTCCAAAGTTCGCCTAGGGAGATTAGAGTATCGGTCGA”, the binding signal came to 9.47 log2 normalized intensity.

Consider “CAGGGTGGGGTCTCGCTGCTTCGGCCTTTGGCCTAGGGAGATTAGAGTATCGGTCGA”, for which the binding signal turned out to be 1.11 log2 normalized intensity.

For the sequence “TGAAAGTTCTCTGGGCTTTTTGATCTTGTCGCCTAGGGAGATTAGAGTATCGGTCGA”, the binding signal worked out at 1.25 log2 normalized intensity.

Take “TTCACAGAGCAAGGGTCCAGATTAGAGCACGCCTAGGGAGATTAGAGTATCGGTCGA”: the binding signal was determined as 2.52 log2 normalized intensity.

Take “CCAGTTCTTTTGACCTTTGCCTCATTCTTAGCCTAGGGAGATTAGAGTATCGGTCGA”: the binding signal was 7.02 log2 normalized intensity.

With “ATGTGGTCCTAAGACTAACCTTTGACCATCGCCTAGGGAGATTAGAGTATCGGTCGA”, the binding signal amounted to 8.15 log2 normalized intensity.

Turning to “TGAGGGGACAAAGTTCGTGGAAAGTGGAAGGCCTAGGGAGATTAGAGTATCGGTCGA”, the binding signal came to 3.11 log2 normalized intensity.

On to “CTTCTCCGCGGCGGGCCCTCGACCTTTGCCGCCTAGGGAGATTAGAGTATCGGTCGA”, for which the binding signal was determined as 5.8 log2 normalized intensity.

“GAGACAACTGCAACAGGAGGACCTCTGGATGCCTAGGGAGATTAGAGTATCGGTCGA”: the binding signal was -0.854 log2 normalized intensity.

In the case of “TCACAACCTCCCTTTGAAGGAGCCACTGGTGCCTAGGGAGATTAGAGTATCGGTCGA”, the binding signal is -0.869 log2 normalized intensity.

With “ACCTTTGCCCTTGACTTTTTGTGGGGGCAGGCCTAGGGAGATTAGAGTATCGGTCGA”, the binding signal worked out at 3.39 log2 normalized intensity.

Take “TTGGACTTTGACCTCCAAAATTATAAGTCAGCCTAGGGAGATTAGAGTATCGGTCGA”: the binding signal came out at 8.58 log2 normalized intensity.

Consider “CAAGTTGCAGGGATGGACTTTAATCTCCAAGCCTAGGGAGATTAGAGTATCGGTCGA”, for which the binding signal worked out at 5.83 log2 normalized intensity.

As for “CCTTGCTATGGAGTGGACTTTGGCTTATGCGCCTAGGGAGATTAGAGTATCGGTCGA”, the binding signal stood at 7.08 log2 normalized intensity.

On to “CCTCTGAAAACTTTTACTGGGAAGAGATAAGCCTAGGGAGATTAGAGTATCGGTCGA”, for which the binding signal came out at -0.817 log2 normalized intensity.

In the case of “TTCCCTAAGATTCTGGTCAAAGGTCAATGAGCCTAGGGAGATTAGAGTATCGGTCGA”, the binding signal turned out to be 8.22 log2 normalized intensity.

For “AATACTCCAGTCATTGTACAAACACATACCGCCTAGGGAGATTAGAGTATCGGTCGA”, the binding signal came to -0.533 log2 normalized intensity.

In the case of “CTTCGCTGGAATGTCACAGGGATTACGATCGCCTAGGGAGATTAGAGTATCGGTCGA”, the binding signal turned out to be 0.569 log2 normalized intensity.

Take “ACTTTAACCTTTAGATTACTAGGAATTGATGCCTAGGGAGATTAGAGTATCGGTCGA”: the binding signal worked out at 1.53 log2 normalized intensity.

Consider “ATTTTGGACTTTGTGCAAATGGAAAATTGTGCCTAGGGAGATTAGAGTATCGGTCGA”, for which the binding signal was 3.52 log2 normalized intensity.

Turning to “TGTTTATCAGAGCAAAGTTCAATTTCCAACGCCTAGGGAGATTAGAGTATCGGTCGA”, the binding signal is 4.31 log2 normalized intensity.

As for “GAGACAGCTCCACAGCTGGACTTTGGCTGCGCCTAGGGAGATTAGAGTATCGGTCGA”, the binding signal came out at 6.17 log2 normalized intensity.

For “TAAAATGGACTTTGTGGGCCAAAAGCAGCCGCCTAGGGAGATTAGAGTATCGGTCGA”, the binding signal was 2.65 log2 normalized intensity.

“ACCCAGGTGTGTTGCAACTTTGACTATAGCGCCTAGGGAGATTAGAGTATCGGTCGA”: the binding signal was found to be 0.342 log2 normalized intensity.

“TAACTTACAGTGCACTTTGACCGCTCATTTGCCTAGGGAGATTAGAGTATCGGTCGA”: the binding signal turned out to be 6.77 log2 normalized intensity.

With “CCTTTGGTGCCTCTTTTTTCTTGTTGACTTGCCTAGGGAGATTAGAGTATCGGTCGA”, the binding signal is 1.91 log2 normalized intensity.

“TTTGGAGTTTGACCTGGAGCCAGGGCCTTTGCCTAGGGAGATTAGAGTATCGGTCGA”: the binding signal is 3.92 log2 normalized intensity.

As for “CTCATGTGGTCCTAAGACTGACCTTTGATCGCCTAGGGAGATTAGAGTATCGGTCGA”, the binding signal is 10.6 log2 normalized intensity.

“ACTTTGGACTTGGGACTTTCGAGTTAATGCGCCTAGGGAGATTAGAGTATCGGTCGA”: the binding signal amounted to 4.67 log2 normalized intensity.

As to “CCTGAGAGGCCAGTTTGACCTTTGCATTCTGCCTAGGGAGATTAGAGTATCGGTCGA”, the binding signal stood at 8.31 log2 normalized intensity.

Take “CTTACGGCCCTGTGGTGTTCGCTAAGATGTGCCTAGGGAGATTAGAGTATCGGTCGA”: the binding signal was 0.705 log2 normalized intensity.

Consider “CCCTGCAATTTGATTTGTATGATCTTGGGTGCCTAGGGAGATTAGAGTATCGGTCGA”, for which the binding signal was 1.73 log2 normalized intensity.

On to “CTATTTCTGACCTTTGCACCAGAGATAATAGCCTAGGGAGATTAGAGTATCGGTCGA”, for which the binding signal was 6.97 log2 normalized intensity.

Consider “GTAGTGGGGAGGGCATGGACTTTGGAATTAGCCTAGGGAGATTAGAGTATCGGTCGA”, for which the binding signal turned out to be 8.06 log2 normalized intensity.

Turning to “CTGTACACTTACAAGTGTACAAAGGTCACTGCCTAGGGAGATTAGAGTATCGGTCGA”, the binding signal turned out to be 8.53 log2 normalized intensity.

On to “AGTCAATCCCGTGGACTTTGCCTGCCCATCGCCTAGGGAGATTAGAGTATCGGTCGA”, for which the binding signal stood at 5.08 log2 normalized intensity.

For “TGGAATCCAAAGTATTTTCTGTCTAGGTGCGCCTAGGGAGATTAGAGTATCGGTCGA”, the binding signal turned out to be 0.637 log2 normalized intensity.

Take “CCTTACCTCCATTAACTAACCTTTGAACCAGCCTAGGGAGATTAGAGTATCGGTCGA”: the binding signal was found to be 7.58 log2 normalized intensity.

Consider “ACAGTAGACTTTTTTTTTCTTAATTGCCCTGCCTAGGGAGATTAGAGTATCGGTCGA”, for which the binding signal came to 3.18 log2 normalized intensity.

Turning to “GACAAAGGTCATTCATGTGCAGGTTGGAATGCCTAGGGAGATTAGAGTATCGGTCGA”, the binding signal came out at 3.11 log2 normalized intensity.

For “ATGCTAAAGTCTACATTCTAGATGACCCCTGCCTAGGGAGATTAGAGTATCGGTCGA”, the binding signal came out at 6.17 log2 normalized intensity.

Take “CTCTTAGTATTACCATGTCCTGTGATTAAGGCCTAGGGAGATTAGAGTATCGGTCGA”: the binding signal was 1.16 log2 normalized intensity.
